# In PubChem BioAssay (Tox21):
# Unmarked numbers belong to inactive results. Records with an inconclusive call do not appear. A call without a number means that no potency is given here. The source made the active and inactive calls. Unless noted, the call rests on the fitted dose curve; in most records, active means well fitted curve in the direction sought with a large enough effect in the repeat runs; inconclusive means weak or mixed curves; inactive means no such curve, though single readings can be large; an effect the other way counts as inactive or inconclusive.
# Key:
# [1] = target: Acetylcholinesterase (Homo sapiens) (UniProt P22303); assay: Acetylcholinesterase (AChE) small molecule antagonists: enzyme-based qHTS assay (AID 1347397; calls by dose curve; further: nearly all actives have a fitted effect of over 55% in size; further: potency means the concentration at half of the fitted maximal effect); conditions: Potency: AChE enzyme activity inhibition
# Acetylcholinesterase (Homo sapiens), sequence (P22303 whole entry, looked up): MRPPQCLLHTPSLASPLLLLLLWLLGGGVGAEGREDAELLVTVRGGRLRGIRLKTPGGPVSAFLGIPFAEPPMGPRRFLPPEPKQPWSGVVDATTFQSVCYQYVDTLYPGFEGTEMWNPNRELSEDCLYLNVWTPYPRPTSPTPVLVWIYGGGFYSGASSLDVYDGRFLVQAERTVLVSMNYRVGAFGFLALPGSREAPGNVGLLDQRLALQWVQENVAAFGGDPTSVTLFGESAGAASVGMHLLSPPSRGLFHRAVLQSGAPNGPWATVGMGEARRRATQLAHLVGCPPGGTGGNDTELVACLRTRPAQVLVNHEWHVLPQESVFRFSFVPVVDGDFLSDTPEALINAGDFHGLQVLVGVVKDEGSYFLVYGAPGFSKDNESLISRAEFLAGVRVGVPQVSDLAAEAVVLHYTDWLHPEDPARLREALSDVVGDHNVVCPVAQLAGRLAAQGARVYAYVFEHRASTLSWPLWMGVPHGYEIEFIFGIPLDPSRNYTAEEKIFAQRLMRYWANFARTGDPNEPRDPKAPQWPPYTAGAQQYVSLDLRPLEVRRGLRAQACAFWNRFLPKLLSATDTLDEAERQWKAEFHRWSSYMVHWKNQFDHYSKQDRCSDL
# How it was run: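 Human recombinant acetylcholinesterase; substrate acetylthiocholine; thiocholine quantified with DTNB (colorimetric). Compound preincubation 30 min RT; reaction 10 min RT.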
# [2] = target: Acetylcholinesterase (Homo sapiens) (UniProt P22303); assay: Acetylcholinesterase (AChE) small molecule antagonists: fluorescence cell-based qHTS assay (AID 1347398; calls by dose curve; further: nearly all actives have a fitted effect of over 50% in size; further: potency means the concentration at half of the fitted maximal effect); conditions: Potency: AChE activity
# How it was run: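 Thiocholine generated from acetylthiocholine by SH-SY5Y cell AChE is detected with Thiolite Green (Ex/Em 490/520 nm) after 40 min at room temperature, following 30 min compound pretreatment at 37 C.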
# [3] = target: Cytochrome P450 2D6 (Homo sapiens) (UniProt P10635); assay: Cytochrome P450 Family 2 Subfamily D Member 6 (CYP2D6) small molecule antagonists: luciferase reporter qHTS assay (AID 1671196); further: nearly all actives have a fitted effect of over 50% in size; further: potency means the concentration at half of the fitted maximal effect; on activity change, negative = inhibition: series mostly up to about 120 µM
# Cytochrome P450 2D6 (Homo sapiens), sequence (P10635 whole entry, looked up): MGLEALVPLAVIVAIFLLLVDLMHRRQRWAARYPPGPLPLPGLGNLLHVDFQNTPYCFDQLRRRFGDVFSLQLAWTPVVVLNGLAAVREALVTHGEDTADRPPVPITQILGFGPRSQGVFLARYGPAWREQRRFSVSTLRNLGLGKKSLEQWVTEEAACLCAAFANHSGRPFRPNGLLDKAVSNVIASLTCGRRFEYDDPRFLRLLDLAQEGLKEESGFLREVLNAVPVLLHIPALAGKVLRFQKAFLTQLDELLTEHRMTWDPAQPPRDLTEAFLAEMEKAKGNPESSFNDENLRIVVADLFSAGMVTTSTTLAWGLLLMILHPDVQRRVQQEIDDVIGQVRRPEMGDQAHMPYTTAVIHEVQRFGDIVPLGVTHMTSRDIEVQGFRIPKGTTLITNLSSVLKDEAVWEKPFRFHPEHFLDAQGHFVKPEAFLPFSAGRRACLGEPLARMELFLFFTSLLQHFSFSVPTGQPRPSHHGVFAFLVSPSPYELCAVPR
# How it was run: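 Each well received CYP2D6 with its proluciferin substrate and chemical, sat 10 min, then got NADPH regeneration solution for 1 h at room temperature. Luminescence in RLU served as the activity measure.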
# [4] = target: Cytochrome P450 2C19 (Homo sapiens) (UniProt P33261); assay: Cytochrome P450 Family 2 Subfamily C Member 19 (CYP2C19) small molecule antagonists: luciferase reporter qHTS assay (AID 1671197); further: nearly all actives have a fitted effect of over 65% in size; further: potency means the concentration at half of the fitted maximal effect; on activity change, negative = inhibition: series mostly up to about 120 µM
# Cytochrome P450 2C19 (Homo sapiens), sequence (P33261 whole entry, looked up): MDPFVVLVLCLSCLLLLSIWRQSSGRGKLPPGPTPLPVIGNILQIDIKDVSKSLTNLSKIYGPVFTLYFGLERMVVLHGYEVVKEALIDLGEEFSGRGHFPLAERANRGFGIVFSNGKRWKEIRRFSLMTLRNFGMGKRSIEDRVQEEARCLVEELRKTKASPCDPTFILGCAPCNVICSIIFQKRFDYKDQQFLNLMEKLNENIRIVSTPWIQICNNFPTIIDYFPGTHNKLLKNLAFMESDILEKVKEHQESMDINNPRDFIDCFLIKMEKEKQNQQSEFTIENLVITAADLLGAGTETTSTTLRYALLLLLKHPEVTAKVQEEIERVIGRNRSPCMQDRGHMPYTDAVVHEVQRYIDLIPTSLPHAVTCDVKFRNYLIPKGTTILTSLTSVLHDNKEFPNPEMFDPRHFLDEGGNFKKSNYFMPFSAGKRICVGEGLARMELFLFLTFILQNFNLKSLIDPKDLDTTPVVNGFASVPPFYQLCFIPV
# How it was run: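 P450-Glo CYP2C19 screening system; proluciferin substrate; DMSO compound stocks; 10 min RT preincubation; NADPH regeneration, 1 h at 37C; luciferin detection reagent, 20 min RT; luminescence as RLU.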
# [5] = target: Cytochrome P450 2C9 (Homo sapiens) (UniProt P11712); assay: Cytochrome P450 Family 2 Subfamily C Member 9 (CYP2C9) small molecule antagonists: luciferase reporter qHTS assay (AID 1671198); further: nearly all actives have a fitted effect of over 50% in size; further: potency means the concentration at half of the fitted maximal effect; on activity change, negative = inhibition: series mostly up to about 120 µM
# Cytochrome P450 2C9 (Homo sapiens), sequence (P11712 whole entry, looked up): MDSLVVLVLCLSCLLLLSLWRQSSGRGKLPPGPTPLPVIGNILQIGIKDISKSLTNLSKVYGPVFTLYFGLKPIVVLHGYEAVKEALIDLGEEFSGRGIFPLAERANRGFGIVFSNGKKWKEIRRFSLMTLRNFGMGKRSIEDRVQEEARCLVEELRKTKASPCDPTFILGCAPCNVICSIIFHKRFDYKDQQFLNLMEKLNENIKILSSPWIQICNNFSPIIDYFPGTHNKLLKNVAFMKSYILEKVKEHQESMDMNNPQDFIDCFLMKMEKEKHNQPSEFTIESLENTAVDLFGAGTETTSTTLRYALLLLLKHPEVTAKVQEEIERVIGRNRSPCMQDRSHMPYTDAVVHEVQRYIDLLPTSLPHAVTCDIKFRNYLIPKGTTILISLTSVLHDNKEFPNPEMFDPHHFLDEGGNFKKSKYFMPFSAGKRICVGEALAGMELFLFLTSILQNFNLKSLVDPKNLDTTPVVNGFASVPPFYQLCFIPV
# How it was run: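 CYP2C9 activity was measured with a P450-Glo proluciferin substrate. Enzyme–substrate mix was held with compound for 10 min at room temperature, then NADPH regeneration solution was added for 1 h at 37C. Luciferin product was read as luminescence.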
# [6] = target: Cytochrome P450 1A2 (Homo sapiens) (UniProt P05177); assay: Cytochrome P450 Family 1 Subfamily A Member 2 (CYP1A2) small molecule antagonists: luciferase reporter qHTS assay (AID 1671199); further: nearly all actives have a fitted effect of over 50% in size; further: potency means the concentration at half of the fitted maximal effect; on activity change, negative = inhibition: series mostly up to about 120 µM
# Cytochrome P450 1A2 (Homo sapiens), sequence (P05177 whole entry, looked up): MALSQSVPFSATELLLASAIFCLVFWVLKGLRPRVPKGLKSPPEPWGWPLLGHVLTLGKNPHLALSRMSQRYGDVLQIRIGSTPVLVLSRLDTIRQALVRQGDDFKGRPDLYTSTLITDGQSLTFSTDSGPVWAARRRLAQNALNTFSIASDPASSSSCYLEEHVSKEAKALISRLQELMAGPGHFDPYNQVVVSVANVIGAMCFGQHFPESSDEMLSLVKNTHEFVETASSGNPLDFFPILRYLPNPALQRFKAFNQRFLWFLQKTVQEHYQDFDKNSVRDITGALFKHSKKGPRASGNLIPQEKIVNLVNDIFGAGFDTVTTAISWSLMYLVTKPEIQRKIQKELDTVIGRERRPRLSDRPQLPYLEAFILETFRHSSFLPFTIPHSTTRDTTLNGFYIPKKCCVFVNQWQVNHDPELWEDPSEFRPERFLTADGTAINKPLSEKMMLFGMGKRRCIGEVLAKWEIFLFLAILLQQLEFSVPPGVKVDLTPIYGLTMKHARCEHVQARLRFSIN
# How it was run: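 Enzymatic CYP1A2 assay, human, luminescent: 10 min compound–enzyme–substrate preincubation, 1 h NADPH-dependent turnover, 20 min detection step, room temperature throughout. Reduced light indicates lower CYP1A2 activity.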
# [7] = target: Voltage-gated inwardly rectifying potassium channel KCNH2 (Homo sapiens) (UniProt Q12809); assay: Human Ether-a-go-go-Related Gene (hERG) channel small molecule antagonists: fluorescence cell-based qHTS assay (AID 1671200); further: nearly all actives have a fitted effect of over 50% in size; further: potency means the concentration at half of the fitted maximal effect;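 on activity change, negative = inhibition: hERG-expressing U2OS cells given a thallium stimulus after FluxOR II dye loading; series mostly up to about 77 µM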
# Voltage-gated inwardly rectifying potassium channel KCNH2 (Homo sapiens), sequence (Q12809 whole entry, looked up): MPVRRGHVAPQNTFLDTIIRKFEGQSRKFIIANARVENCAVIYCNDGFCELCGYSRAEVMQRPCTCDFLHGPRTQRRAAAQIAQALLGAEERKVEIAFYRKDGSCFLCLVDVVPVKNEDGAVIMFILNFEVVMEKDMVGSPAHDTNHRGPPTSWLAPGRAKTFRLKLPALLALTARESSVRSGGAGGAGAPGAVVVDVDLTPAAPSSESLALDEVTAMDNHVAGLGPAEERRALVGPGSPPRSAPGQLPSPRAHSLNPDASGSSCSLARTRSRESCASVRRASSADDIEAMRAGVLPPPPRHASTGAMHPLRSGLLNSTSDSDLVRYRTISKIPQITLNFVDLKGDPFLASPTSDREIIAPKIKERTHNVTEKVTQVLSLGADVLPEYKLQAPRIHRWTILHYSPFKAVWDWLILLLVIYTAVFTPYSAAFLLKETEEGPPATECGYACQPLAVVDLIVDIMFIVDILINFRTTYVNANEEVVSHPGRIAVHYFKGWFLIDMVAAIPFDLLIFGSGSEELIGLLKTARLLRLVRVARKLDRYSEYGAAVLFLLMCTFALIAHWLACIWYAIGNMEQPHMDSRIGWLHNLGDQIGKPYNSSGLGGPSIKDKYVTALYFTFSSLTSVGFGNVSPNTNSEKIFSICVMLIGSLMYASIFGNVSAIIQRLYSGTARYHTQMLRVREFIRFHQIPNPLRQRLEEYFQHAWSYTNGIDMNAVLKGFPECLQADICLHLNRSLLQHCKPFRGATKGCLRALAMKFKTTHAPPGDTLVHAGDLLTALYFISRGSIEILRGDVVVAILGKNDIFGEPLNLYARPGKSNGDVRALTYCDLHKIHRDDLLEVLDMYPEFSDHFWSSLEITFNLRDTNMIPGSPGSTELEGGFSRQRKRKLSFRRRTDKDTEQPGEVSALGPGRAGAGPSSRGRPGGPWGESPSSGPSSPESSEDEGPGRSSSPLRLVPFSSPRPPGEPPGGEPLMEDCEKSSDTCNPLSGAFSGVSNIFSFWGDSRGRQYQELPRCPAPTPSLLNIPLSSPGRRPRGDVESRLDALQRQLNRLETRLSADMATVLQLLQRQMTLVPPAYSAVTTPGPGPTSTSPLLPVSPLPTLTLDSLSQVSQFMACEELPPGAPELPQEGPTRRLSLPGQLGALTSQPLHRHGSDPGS
# How it was run: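 hERG-U2OS cells plated overnight at 37 C, loaded with FluxOR II dye 1 h at RT in dark; after 10 min, thallium stimulus added. Fluorescence (480/540 nm) read kinetically for 2 min at 1 s intervals.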
# [8] = target: Cytochrome P450 3A4 (Homo sapiens) (UniProt P08684); assay: Cytochrome P450 Family 3 Subfamily A Member 4 (CYP3A4) small molecule antagonists: luciferase reporter qHTS assay (AID 1671201); further: nearly all actives have a fitted effect of over 50% in size; further: potency means the concentration at half of the fitted maximal effect; on activity change, negative = inhibition: series mostly up to about 120 µM
# Cytochrome P450 3A4 (Homo sapiens), sequence (P08684 whole entry, looked up): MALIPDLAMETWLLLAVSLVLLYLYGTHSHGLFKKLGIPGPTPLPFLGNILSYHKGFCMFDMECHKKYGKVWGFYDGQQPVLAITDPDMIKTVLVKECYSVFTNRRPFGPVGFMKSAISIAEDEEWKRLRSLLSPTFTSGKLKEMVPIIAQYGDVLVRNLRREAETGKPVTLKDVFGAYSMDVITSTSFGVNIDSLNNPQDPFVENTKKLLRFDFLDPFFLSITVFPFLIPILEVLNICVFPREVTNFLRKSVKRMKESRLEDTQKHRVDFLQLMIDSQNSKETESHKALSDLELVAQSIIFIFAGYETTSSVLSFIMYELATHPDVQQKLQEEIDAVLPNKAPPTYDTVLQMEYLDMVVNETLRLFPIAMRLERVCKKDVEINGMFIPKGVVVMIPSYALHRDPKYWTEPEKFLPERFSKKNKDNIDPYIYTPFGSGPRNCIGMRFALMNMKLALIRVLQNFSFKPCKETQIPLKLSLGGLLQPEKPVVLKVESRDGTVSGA
# How it was run: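 P450-Glo CYP3A4 luminescent assay: compounds preincubated 10 min at room temperature with enzyme and proluciferin substrate, NADPH regeneration added, 1 h room-temperature reaction, stopped with luciferin detection reagent; luminescence read after 20 min. Ketoconazole positive control.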
# [9] = target: Acetylcholinesterase (Homo sapiens) (UniProt P22303); assay: Acetylcholinesterase (AChE) small molecule antagonists: enzyme-based qHTS assay with human liver microsomes (AID 1347399; calls by dose curve; further: nearly all actives have a fitted effect of over 60% in size); conditions: Potency: qHTS inhibition
# How it was run: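 Recombinant human AChE (50 mU/mL in the enzyme mix) and human liver microsomes (0.25 mg/mL final) were preincubated with compound and NADPH (0.25 mg/mL final) for 30 min at 37 C. Acetylthiocholine/DTNB was then added; thiocholine was read colorimetrically after 10 min at room temperature.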
smiles,measurement,setting,value
CCC(C)c1cccc(C(C)CC)c1O (stereo unspecified),Potency,[1],inactive
same,Potency,[2],inactive
same,Potency,[3],inactive
same,Potency,[4],inactive
same,Potency,[5],15.9 µM (active)
same,Potency,[6],22.4 µM (active)
same,Potency,[7],inactive
Cc1nn(-c2cc(NS(C)(=O)=O)c(Cl)cc2Cl)c(=O)n1C(F)F,Potency,[1],inactive
same,Potency,[2],inactive
same,Potency,[3],inactive
same,Potency,[4],inactive
same,Potency,[5],39.9 µM (active)
same,Potency,[7],inactive
same,Potency,[8],inactive
CCOP(=S)(OCC)Oc1cc(C)nc(N(CC)CC)n1,Potency,[1],inactive
same,Potency,[9],inactive
same,Potency,[3],50.2 µM (active)
same,Potency,[4],0.399 µM (active)
same,Potency,[5],11.2 µM (active)
same,Potency,[6],3.56 µM (active)
same,Potency,[7],inactive
same,Potency,[8],0.633 µM (active)
CC(=O)O.CC(=O)O.CC(=O)O.CC(=O)O.CC(=O)O.CC(=O)O.CC(=O)O.O.O.[Cr].[Cr].[Cr],Potency,[7],inactive
CC(C)=CCN1CC[C@@]2(C)c3cc(O)ccc3C[C@@H]1[C@@H]2C,Potency,[2],44.1 µM (active)
same,Potency,[9],inactive
same,Potency,[4],78.5 µM (active)
same,Potency,[5],inactive
same,Potency,[6],inactive
same,Potency,[8],inactive
Cc1ccc([N+](=O)[O-])[c]2c1[O][Hg]2,Potency,[2],inactive
same,Potency,[9],inactive
same,Potency,[3],0.871 µM (active)
same,Potency,[4],2.19 µM (active)
same,Potency,[5],0.871 µM (active)
same,Potency,[6],3.23 µM (active)
same,Potency,[7],6.01 µM (active)
same,Potency,[8],7.76 µM (active)
[Cl-].[Cl-].[Sn+2],Potency,[7],inactive
CNC(=O)/C=C(\C)OP(=O)(OC)OC,Potency,[2],31.7 µM (active)
same,Potency,[9],inactive
same,Potency,[3],inactive
same,Potency,[4],inactive
same,Potency,[5],inactive
same,Potency,[6],28.3 µM (active)
same,Potency,[7],inactive
same,Potency,[8],inactive
COP(=O)(OC)Oc1ccc([N+](=O)[O-])cc1,Potency,[3],25.2 µM (active)
same,Potency,[4],20 µM (active)
same,Potency,[5],inactive
same,Potency,[6],inactive
same,Potency,[7],inactive
same,Potency,[8],inactive
Oc1ccc2[nH]cc(CCCCN3CC=C(c4ccccc4)CC3)c2c1,Potency,[7],2.68 µM (active)
CN1CCc2cc(Cl)c(O)cc2[C@H]2c3ccccc3CC[C@@H]21,Potency,[2],21.9 µM (active)
same,Potency,[9],inactive
same,Potency,[3],0.0078 µM (active)
same,Potency,[4],inactive
same,Potency,[6],inactive
same,Potency,[7],9.52 µM (active)
same,Potency,[8],inactive
[Cl-].[Cl-].[Cl-].[Yb+3],Potency,[7],inactive
COP(=O)(OC)O/C(=C\Cl)c1cc(Cl)c(Cl)cc1Cl,Potency,[3],79.6 µM (active)
same,Potency,[4],5.03 µM (active)
same,Potency,[5],44.8 µM (active)
same,Potency,[6],1.42 µM (active)
same,Potency,[7],inactive
same,Potency,[8],inactive
C1=CCC=C1,Potency,[7],inactive
COc1ccc(Cc2nccc3cc(OC)c(OC)cc23)cc1OC,Potency,[6],inactive
same,Potency,[7],inactive
O.O.O.O.O.O.O=S(=O)([O-])[O-].[Ni+2],Potency,[7],inactive
CC(=O)[O-].CC(=O)[O-].O.O.O.[Pb+2],Potency,[7],inactive
[C-]1=CC=CC1.[Cl][Zr+2][Cl].c1cc[cH-]c1,Potency,[7],inactive
CN,Potency,[7],inactive
COc1ccc2[nH]cc(CCN(C(C)C)C(C)C)c2c1,Potency,[3],4.09 µM (active)
same,Potency,[4],inactive
same,Potency,[5],inactive
same,Potency,[6],40.9 µM (active)
same,Potency,[7],28.2 µM (active)
N#CSCc1ccccc1,Potency,[1],inactive
same,Potency,[3],45 µM (active)
same,Potency,[4],71.3 µM (active)
same,Potency,[6],80 µM (active)
same,Potency,[7],inactive
CC(C)(C)c1ccc(OP(=O)(Oc2ccccc2)Oc2ccccc2)cc1,Potency,[1],22.6 µM (active)
same,Potency,[9],inactive
same,Potency,[3],inactive
same,Potency,[4],5.06 µM (active)
same,Potency,[6],16 µM (active)
same,Potency,[7],15.6 µM (active)
same,Potency,[8],inactive
CCCCn1cc[n+](C)c1.[Cl][Fe-]([Cl])([Cl])[Cl],Potency,[7],inactive
[Cl][Hg][c]1ccccc1,Potency,[1],inactive
same,Potency,[3],0.796 µM (active)
same,Potency,[4],5.03 µM (active)
same,Potency,[5],3.99 µM (active)
same,Potency,[6],28.3 µM (active)
same,Potency,[7],17.4 µM (active)
same,Potency,[8],8.94 µM (active)
O.O.O.O.O.O.O.O=S(=O)([O-])[O-].[Co+2],Potency,[7],inactive
CCCC[N+]1(C)CCCC1 (tested in a mixture with another compound),Potency,[4],inactive
same,Potency,[5],inactive
same,Potency,[7],inactive
same,Potency,[8],inactive
CCOP(=O)(OCC)Oc1nc(Cl)c(Cl)cc1Cl,Potency,[3],5.61 µM (active)
same,Potency,[4],3.15 µM (active)
same,Potency,[6],1.58 µM (active)
same,Potency,[7],inactive
same,Potency,[8],inactive
O=[N+]([O-])c1cccc2cccc([N+](=O)[O-])c12,Potency,[1],inactive
same,Potency,[9],inactive
same,Potency,[3],inactive
same,Potency,[5],inactive
same,Potency,[7],inactive
CC(=O)[O-].CC(=O)[O-].[Co+2],Potency,[7],inactive
CCCCn1cc[n+](C)c1 (tested in a mixture with another compound),Potency,[7],inactive
CC(=O)[O-].CC(=O)[O-].O.O.[Zn+2],Potency,[7],inactive
CC(=O)[O-].CC(=O)[O-].CC(=O)[O-].[Cr+3],Potency,[7],inactive
CC(Cc1ccc(O)cc1)NCC(O)c1cc(O)cc(O)c1 (stereo unspecified),Potency,[3],9.77 µM (active)
same,Potency,[4],inactive
same,Potency,[5],inactive
same,Potency,[6],inactive
same,Potency,[7],inactive
Clc1ccc(C(Cl)(Cl)Cl)cc1Cl,Potency,[1],inactive
same,Potency,[3],inactive
same,Potency,[7],inactive
CC1(C)[C@H](/C=C2\CCSC2=O)[C@@H]1C(=O)OCc1coc(Cc2ccccc2)c1,Potency,[2],inactive
same,Potency,[9],inactive
same,Potency,[3],39.9 µM (active)
same,Potency,[4],2.24 µM (active)
same,Potency,[6],22.4 µM (active)
same,Potency,[7],inactive
same,Potency,[8],3.99 µM (active)
O=C(N[C@@H]1N=C(c2ccccc2F)c2cccc3c2N(CC3)C1=O)c1cc2ccccc2[nH]1,Potency,[1],inactive
same,Potency,[3],inactive
same,Potency,[5],4.9 µM (active)
same,Potency,[6],inactive
same,Potency,[7],12 µM (active)
same,Potency,[8],inactive
CC(=O)[O-].CC(=O)[O-].CC(=O)[O-].[Sb+3],"activity change, negative = inhibition",[7],0.0833% [at 2.72 µM]
CNC(=O)O/N=C(\C)C(C)S(C)(=O)=O (stereo unspecified),Potency,[2],447 µM (active)
same,Potency,[9],inactive
same,Potency,[4],inactive
same,Potency,[6],inactive
same,Potency,[7],inactive
same,Potency,[8],inactive
CCn1cc[n+](C)c1 (tested in a mixture with another compound),Potency,[3],inactive
same,Potency,[4],inactive
same,Potency,[5],inactive
same,Potency,[6],inactive
same,Potency,[7],inactive
O=[N+]([O-])[O-].[Tl+],Potency,[7],inactive
CN1CCc2cc3c(cc2C1O)OCO3 (stereo unspecified),Potency,[3],2.01 µM (active)
same,Potency,[6],40.2 µM (active)
same,Potency,[7],inactive
same,Potency,[8],inactive
